# The panel holds about 83,000 compounds, 20% with a hit somewhere; the sample as a whole holds those more often.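 Cell lines were cultured in 96-well plates, exposed to a single compound concentration, and assessed for percent growth 48 hours later.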 Values without a mark were called inactive. Calls of active or inactive are those of the source. Rule for the calls: active = growth percent below 10; inactive = the rest.
# What was measured:
# Test in all cases: NCI-60 one-dose screen, 48 h (100 = growth as untreated, 0 = no growth, -100 = all killed)
# Details in all cases: 10 µM unless noted
# [1] = test system: SK-MEL-2 melanoma
# [2] = test system: EKVX NSCLC
# [3] = test system: SN12C renal
# [4] = test system: UO-31 renal
# [5] = test system: ACHN renal
# [6] = test system: CAKI-1 renal
# [7] = test system: A498 renal
# [8] = test system: CCRF-CEM leukemia
# [9] = test system: MOLT-4 leukemia
# [10] = test system: SR leukemia
# [11] = test system: RPMI-8226 leukemia
# [12] = test system: OVCAR-8 ovarian
# [13] = test system: OVCAR-5 ovarian
# [14] = test system: OVCAR-4 ovarian
# [15] = test system: SK-OV-3 ovarian
# [16] = test system: IGROV1 ovarian
# [17] = test system: OVCAR-3 ovarian
# [18] = test system: HS 578T breast
# [19] = test system: NCI/ADR-RES ovarian
SMILES,growth [1],growth [2],growth [3],growth [4],growth [5],growth [6],growth [7],growth [8],growth [9],growth [10],growth [11],growth [12],growth [13],growth [14],growth [15],growth [16],growth [17],growth [18],growth [19]
Cc1ccc(C2CC(c3cccc(Nc4ccncc4)c3)=NN2c2ccc(Cl)cc2)cc1 (stereo not given),-74.8% (active),-85.1% (active),-95.8% (active),-99.4% (active),-100% (active),-94.7% (active),-93.8% (active),-30.8% (active),-32.8% (active),-12.4% (active),-46% (active),-35% (active),-100% (active),-83.2% (active),-92.3% (active),-92.7% (active),-91.1% (active),-55.9% (active),-63% (active)
O=C(NCCN1CCOCC1)OCc1nc2nc(Cl)nc(N3CCOCC3)c2[nH]1,18.9%,95.2%,29.2%,39.6%,33.1%,25.2%,-8.24% (active),5.93% (active),19%,-0.969% (active),8.39% (active),7.4% (active),93.3%,45.7%,30.7%,17.6%,-2.86% (active),14.3%,6.61% (active)
CCCCCCOc1ccc(C(=N)N(CCCC)CCCC)c2ccccc12,-85.6% (active),-75.4% (active),-86.5% (active),-93.9% (active),-92% (active),-83.7% (active),,-12.8% (active),-38.4% (active),-46.9% (active),-41.2% (active),-74.6% (active),-93.8% (active),-96.4% (active),-96.4% (active),,-94.2% (active),-13.9% (active),-95.3% (active)
O=C(N/N=C/c1ccc(O)c(O)c1)c1sc2ccccc2c1Cl,-13.4% (active),98.3%,77.1%,61%,62.9%,84.7%,71.4%,14.1%,43.7%,,16.6%,90.4%,100%,92.7%,75.7%,64.1%,96.9%,84.4%,83.7%
COc1ccc(NS(=O)(=O)c2ccc(C)cc2)c([N+](=O)[O-])c1,110%,101%,88.2%,86.3%,95.4%,98.2%,80%,97%,96.3%,,96.7%,104%,106%,115%,105%,102%,106%,95.7%,95.9%
O=S(=O)(O)c1cc(O)c2c(N=Nc3ccc(Nc4ccccc4)c4c(S(=O)(=O)O)cccc34)cc(S(=O)(=O)O)cc2c1,99.7%,103%,99.2%,74.3%,98.5%,99.4%,,108%,110%,111%,109%,97%,105%,113%,104%,,107%,101%,102%
Cc1cc2cc3cc(C)c(N)cc3[n+](C)c2cc1N,-21.9% (active),14.3%,8.73% (active),14%,28.5%,52.7%,,18.8%,5.32% (active),,-1.31% (active),1.23% (active),46.2%,10%,26%,16.1%,1.65% (active),9.56% (active),48.5%
CCOC(=O)N1CCN(CCCCl)CC1,103%,98.2%,99%,89.5%,97.4%,101%,,110%,98.7%,97.1%,114%,98.8%,,109%,126%,97.1%,119%,108%,102%
NC(=S)N/N=C/c1ccc(OC(=O)COc2cc(Cl)c(Cl)cc2Cl)cn1,59.1%,106%,43.9%,22.1%,18.4%,36.4%,,40.7%,31.3%,1.38% (active),76.4%,26.1%,,,99.5%,63.8%,59.2%,114%,26.9%
O=C(Nc1ccc2cc3ccc(NC(=O)NC4CCCCC4)cc3nc2c1)NC1CCCCC1,97.3%,95.1%,88.2%,89.1%,100%,93.3%,,25.1%,9.49% (active),,,93.4%,103%,92.8%,95.4%,99.9%,98.2%,36.4%,106%
C=C(C)[C@@H]1CC[C@]2(C(=O)O)CC[C@]3(C)[C@H](CC[C@@H]4[C@@]5(C)C[C@@H](CC#Cc6ccc(Br)cc6)C(=O)C(C)(C)[C@@H]5CC[C@]43C)[C@@H]12,-12.6% (active),52.1%,4.51% (active),68%,65%,,-4.41% (active),28.9%,31.9%,55.2%,33.4%,35.6%,73.8%,30.3%,50.5%,58.6%,51.4%,59%,76.4%
COc1cc(-c2cc(=O)oc3cc(O)ccc23)c(OC)c2c1OCO2,96.6%,90.6%,84%,72.2%,91.2%,76.9%,94.6%,,100%,84.2%,60.2%,91.6%,91.6%,68.9%,125%,91.5%,92.7%,81.9%,92.6%
O=C1Nc2ccccc2/C1=N/c1nc(-c2ccc(Cl)cc2)cs1,88.2%,60.2%,79.1%,52.2%,80.2%,,51%,41%,25%,60.1%,39.3%,54.6%,98.9%,67.7%,57.8%,66.7%,64.9%,71.6%,88.9%
O=C(CCN1CCCC1)Nc1ccc2c(NCc3ccc(F)cc3)c3ccccc3nc2c1,-5.55% (active),14.6%,-2.56% (active),1.44% (active),5.75% (active),3.81% (active),,-15.2% (active),-19.8% (active),-13.2% (active),-34.8% (active),2.58% (active),2.2% (active),-30.9% (active),-5.63% (active),-2.1% (active),-46.5% (active),-9.73% (active),70.3%
COc1cc(CNC(=O)CCCCC[P+](c2ccccc2)(c2ccccc2)c2ccccc2)c(OC)c2c1OCO2,60.3%,71.8%,75.4%,92.3%,106%,89.4%,78.8%,,99.2%,22.9%,1.67% (active),75.3%,,23.7%,127%,41.8%,44.5%,78%,105%
CC(C)(C)CC(C)(C)Nc1c(-c2ccc3c(c2)OCO3)nc2cnccn12,95.6%,80.3%,92.8%,63.1%,86.5%,69.6%,75.6%,89.1%,69.4%,73.1%,69.7%,95.1%,91.2%,86.9%,92%,72.1%,92.5%,88.5%,
NC(=O)c1cccc(-c2ccccc2N2CCCCC2)c1,103%,97.2%,93.6%,82.4%,95.3%,83%,95.3%,89.7%,91.1%,66.4%,74.2%,99.7%,95.1%,89.9%,94.9%,92.4%,106%,101%,102%
